# Data published in PubChem BioAssay AID1159580 (chemical genetic matrix, 2015).
# Where “and” joins values, the source holds several entries; their conditions need not be identical. Identical values can stand only once. In all, about 5,500 compounds went through this assay and about 2,000 (36%) were called active. Inconclusive results (about 18%) are left out. No stated cut-off is given here; in the data, active means normalized growth mostly below about 0.91 (no sharp cut-off); inconclusive means no clear call, values can overlap the other calls; inactive means mostly above about 0.92. The list shows a part of the results.
# Experiment: chemical genetic growth profiling, strain panel (AID 1159580);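 further: tested at 20 µM; growth read once vehicle control cultures reached saturation at 30 °C; 1 = growth at the plate median or of vehicle wells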
# Details: S. cerevisiae deletion strains, growth OD
smiles,measurement,setting,value
CC(=O)[C@H]1CCC2C3CC=C4C[C@@H](O)CC[C@]4(C)C3CC[C@@]21C (stereo partly specified),normalized growth,"locus YAL013W, strain DEP1, stronger effect = lower value",0.999 (inactive)
same,normalized growth,"locus YAL021C, strain ccr4, stronger effect = lower value",0.958 (inactive)
same,normalized growth,"locus YAL026C, strain drs2, stronger effect = lower value",0.788 (active)
same,normalized growth,"locus YAL030W, strain snc1, stronger effect = lower value",0.956 (inactive)
same,normalized growth,"locus YBL061C, strain skt5, stronger effect = lower value",0.981 (inactive)
same,normalized growth,"locus YBR009C, strain hhf1, stronger effect = lower value",0.929 (inactive)
same,normalized growth,"locus YBR021W, strain FUR4, stronger effect = lower value",0.962 (inactive)
same,normalized growth,"locus YBR023C, strain chs3, stronger effect = lower value",0.969 (inactive)
same,normalized growth,"locus YBR171W, strain sec66, stronger effect = lower value",0.996 (inactive)
same,normalized growth,"locus YBR229C, strain ROT2, stronger effect = lower value",1.01 (inactive)
same,normalized growth,"locus YBR231C, strain swc5, stronger effect = lower value",0.955 (inactive)
same,normalized growth,"locus YBR279W, strain paf1, stronger effect = lower value",0.981 (inactive)
same,normalized growth,"locus YCL011C, strain gbp2, stronger effect = lower value",0.947 (inactive)
same,normalized growth,"locus YCL016C, strain dcc1, stronger effect = lower value",0.95 (inactive)
same,normalized growth,"locus YCL029C, strain bik1, stronger effect = lower value",0.966 (inactive)
same,normalized growth,"locus YCL069W, strain vba3, stronger effect = lower value",0.897 (active)
same,normalized growth,"locus YCR088W, strain abp1, stronger effect = lower value",1.02 (inactive)
same,normalized growth,"locus YDL005C, strain med2, stronger effect = lower value",1 (inactive)
same,normalized growth,"locus YDL035C, strain GPR1, stronger effect = lower value",0.863 (inactive)
same,normalized growth,"locus YDL040C, strain nat1, stronger effect = lower value",1.01 (inactive)
same,normalized growth,"locus YDL074C, strain BRE1, stronger effect = lower value",0.836 (inactive)
same,normalized growth,"locus YDL101C, strain DUN1, stronger effect = lower value",0.985 (inactive)
same,normalized growth,"locus YDL134C, strain PPH21, stronger effect = lower value",0.957 (inactive)
same,normalized growth,"locus YDL185W, strain tfp1, stronger effect = lower value",1.02 (inactive)
same,normalized growth,"locus YDL192W, strain arf1, stronger effect = lower value",1.02 (inactive)
same,normalized growth,"locus YDR001C, strain nth1, stronger effect = lower value",1.02 (inactive)
same,normalized growth,"locus YDR069C, strain doa4, stronger effect = lower value",0.965 (inactive)
same,normalized growth,"locus YDR101C, strain arx1, stronger effect = lower value",1.01 (inactive)
same,normalized growth,"locus YDR137W, strain rgp1, stronger effect = lower value",0.518 (active)
same,normalized growth,"locus YDR150W, strain NUM1, stronger effect = lower value",1.01 (inactive)
same,normalized growth,"locus YDR159W, strain sac3, stronger effect = lower value",0.927 (inactive)
same,normalized growth,"locus YDR162C, strain NBP2, stronger effect = lower value",0.958 (inactive)
same,normalized growth,"locus YDR195W, strain ref2",1.28 [resistant] (active)
same,normalized growth,"locus YDR297W, strain sur2, stronger effect = lower value",0.973 (inactive)
same,normalized growth,"locus YDR318W, strain mcm21, stronger effect = lower value",0.94 (inactive)
same,normalized growth,"locus YDR334W, strain swr1, stronger effect = lower value",1.03 (inactive)
same,normalized growth,"locus YDR335W, strain msn5, stronger effect = lower value",0.958 (inactive)
same,normalized growth,"locus YDR388W, stronger effect = lower value",0.981 (inactive)
same,normalized growth,"locus YDR392W, strain spt3, stronger effect = lower value",0.335 (active)
same,normalized growth,"locus YDR502C, strain sam2, stronger effect = lower value",0.943 (inactive)
same,normalized growth,"locus YEL003W, strain gim4, stronger effect = lower value",0.938 (inactive)
same,normalized growth,"locus YEL037C, strain rad23, stronger effect = lower value",0.976 (inactive)
same,normalized growth,"locus YEL061C, strain CIN8 (second series), stronger effect = lower value",1.01 (inactive)
same,normalized growth,"locus YEL061C, strain CIN8, stronger effect = lower value",1.01 (inactive)
same,normalized growth,"locus YER015W, strain faa2, stronger effect = lower value",0.939 (inactive)
same,normalized growth,"locus YER016W, strain bim1, stronger effect = lower value",0.996 (inactive)
same,normalized growth,"locus YER110C, stronger effect = lower value",1.03 (inactive)
same,normalized growth,"locus YER111C, strain swi4, stronger effect = lower value",1.01 (inactive)
same,normalized growth,"locus YER155C, strain BEM2 (second series), stronger effect = lower value",0.774 (active)
same,normalized growth,"locus YER155C, strain BEM2, stronger effect = lower value",1.01 (inactive)
same,normalized growth,"locus YER167W, strain BCK2, stronger effect = lower value",0.926 (inactive)
same,normalized growth,"locus YFR010W, strain ubp6, stronger effect = lower value",1.05 (inactive)
same,normalized growth,"locus YGL078C, strain dbp3, stronger effect = lower value",1.02 (inactive)
same,normalized growth,"locus YGL086W, strain mad1, stronger effect = lower value",0.944 (inactive)
same,normalized growth,"locus YGL167C, strain pmr1, stronger effect = lower value",0.996 (inactive)
same,normalized growth,"locus YGL173C, strain kem1, stronger effect = lower value",0.923 (inactive)
same,normalized growth,"locus YGL227W, strain vid30, stronger effect = lower value",1.01 (inactive)
same,normalized growth,"locus YGL240W, strain doc1, stronger effect = lower value",0.982 (inactive)
same,normalized growth,"locus YGL248W, strain PDE1, stronger effect = lower value",0.962 (inactive)
same,normalized growth,"locus YGL253W, strain hxk2, stronger effect = lower value",0.9 (active)
same,normalized growth,"locus YGR078C, strain PAC10, stronger effect = lower value",0.879 (inactive)
same,normalized growth,"locus YGR135W, strain pre9, stronger effect = lower value",0.904 (inactive)
same,normalized growth,"locus YGR229C, strain SMI1, stronger effect = lower value",0.958 (inactive)
same,normalized growth,"locus YGR252W, strain gcn5, stronger effect = lower value",0.65 (active)
same,normalized growth,"locus YHR013C, strain ard1, stronger effect = lower value",0.948 (inactive)
same,normalized growth,"locus YHR027C, strain rpn1, stronger effect = lower value",0.961 (inactive)
same,normalized growth,"locus YHR030C, strain SLT2, stronger effect = lower value",0.95 (inactive) and 0.954 (inactive)
same,normalized growth,"locus YHR079C, strain IRE1 (second series), stronger effect = lower value",0.998 (inactive)
same,normalized growth,"locus YHR079C, strain IRE1, stronger effect = lower value",0.988 (inactive)
same,normalized growth,"locus YHR094C, strain hxt1, stronger effect = lower value",1.03 (inactive)
same,normalized growth,"locus YHR129C, strain ARP1, stronger effect = lower value",1.01 (inactive)
same,normalized growth,"locus YHR142W, strain chs7, stronger effect = lower value",0.862 (active)
same,normalized growth,"locus YHR200W, strain rpn10, stronger effect = lower value",0.965 (inactive)
same,normalized growth,"locus YIL066C, strain RNR3, stronger effect = lower value",0.865 (inactive)
same,normalized growth,"locus YIL073C, strain SPO22, stronger effect = lower value",0.807 (inactive)
same,normalized growth,"locus YIL125W, strain kgd1, stronger effect = lower value",1.03 (inactive)
same,normalized growth,"locus YIR030C, strain dcg1, stronger effect = lower value",1.04 (inactive)
same,normalized growth,"locus YJL092W, strain hpr5, stronger effect = lower value",0.97 (inactive)
same,normalized growth,"locus YJL095W, strain BCK1 (second series), stronger effect = lower value",0.935 (inactive)
same,normalized growth,"locus YJL095W, strain BCK1, stronger effect = lower value",0.754 (active) and 0.958 (inactive)
same,normalized growth,"locus YJL115W, strain asf1, stronger effect = lower value",0.994 (inactive)
same,normalized growth,"locus YJL129C, strain trk1, stronger effect = lower value",0.935 (inactive)
same,normalized growth,"locus YJL134W, strain LCB3, stronger effect = lower value",1.01 (inactive)
same,normalized growth,"locus YJL154C, strain vps35, stronger effect = lower value",1.01 (inactive)
same,normalized growth,"locus YJL164C, strain tpk1, stronger effect = lower value",0.923 (inactive)
same,normalized growth,"locus YJL166W, strain qcr8, stronger effect = lower value",0.895 (active)
same,normalized growth,"locus YJL168C, strain set2, stronger effect = lower value",1.03 (inactive)
same,normalized growth,"locus YJL187C, strain SWE1 (second series), stronger effect = lower value",0.945 (inactive)
same,normalized growth,"locus YJR043C, strain POL32, stronger effect = lower value",0.991 (inactive)
same,normalized growth,"locus YJR066W, strain TOR1, stronger effect = lower value",0.866 (inactive)
same,normalized growth,"locus YJR075W, strain HOC1, stronger effect = lower value",0.933 (inactive)
